# MCF10A rerep = inducers of DNA re-replication in MCF 10A breast cells. MCF 10A DNA re-replication, Hoechst nuclear intensity, 48 h. Potency, µM (series often up to 46.1 µM), hits mostly activators. hit rate 2.9% among 350,000; also: nearly all actives have a fitted effect of over 50% in size
# SW480 rerep = induces DNA re-replication in SW480 colon adenocarcinoma cells. hit rate 1.8% among 340,000. SW480 DNA re-replication, Hoechst DNA content imaging, 48 h. Potency, µM (series often up to 46.1 µM), most hits filed as activators; also: nearly all actives have a fitted effect of over 55% in size
#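 Treated cells incubate 48 hr (37 C, 5% CO2), are stained 40 min with Hoechst, and nuclear fluorescence is enumerated; a rise in nuclei with high DNA signal marks re-replication.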
# KB-V1 cytotox = kills drug-selected multidrug resistant KB-V1 cells; KB-V1 MDR cells viability, CellTiter-Glo, 72 h; Potency, µM (highest dose often 46.1 µM), actives largely listed as cytotoxic; hit rate 3.4% among 400,000; AID 1347076; also: nearly all actives have a fitted effect of over 60% in size
#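 qHTS viability screen in drug-selected KB-V1 MDR cells: 72 h compound treatment at 37 degrees C, ATP luminescence end point.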
# hERG WT inh = inhibitors of human wildtype KCNH2 potassium channel | activity change, % at 1.84 µM | AID 720551 | Q12809 | U2OS, BacMam KCNH2, thallium flux FluxOr; hits give low values | hit rate 0.37% among 340,000;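 active = maximum activity change below -70%; inconclusive = maximum activity change between -70% and -50%; inactive = maximum activity change above -50%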
# Target sequence (Q12809 whole entry, looked up): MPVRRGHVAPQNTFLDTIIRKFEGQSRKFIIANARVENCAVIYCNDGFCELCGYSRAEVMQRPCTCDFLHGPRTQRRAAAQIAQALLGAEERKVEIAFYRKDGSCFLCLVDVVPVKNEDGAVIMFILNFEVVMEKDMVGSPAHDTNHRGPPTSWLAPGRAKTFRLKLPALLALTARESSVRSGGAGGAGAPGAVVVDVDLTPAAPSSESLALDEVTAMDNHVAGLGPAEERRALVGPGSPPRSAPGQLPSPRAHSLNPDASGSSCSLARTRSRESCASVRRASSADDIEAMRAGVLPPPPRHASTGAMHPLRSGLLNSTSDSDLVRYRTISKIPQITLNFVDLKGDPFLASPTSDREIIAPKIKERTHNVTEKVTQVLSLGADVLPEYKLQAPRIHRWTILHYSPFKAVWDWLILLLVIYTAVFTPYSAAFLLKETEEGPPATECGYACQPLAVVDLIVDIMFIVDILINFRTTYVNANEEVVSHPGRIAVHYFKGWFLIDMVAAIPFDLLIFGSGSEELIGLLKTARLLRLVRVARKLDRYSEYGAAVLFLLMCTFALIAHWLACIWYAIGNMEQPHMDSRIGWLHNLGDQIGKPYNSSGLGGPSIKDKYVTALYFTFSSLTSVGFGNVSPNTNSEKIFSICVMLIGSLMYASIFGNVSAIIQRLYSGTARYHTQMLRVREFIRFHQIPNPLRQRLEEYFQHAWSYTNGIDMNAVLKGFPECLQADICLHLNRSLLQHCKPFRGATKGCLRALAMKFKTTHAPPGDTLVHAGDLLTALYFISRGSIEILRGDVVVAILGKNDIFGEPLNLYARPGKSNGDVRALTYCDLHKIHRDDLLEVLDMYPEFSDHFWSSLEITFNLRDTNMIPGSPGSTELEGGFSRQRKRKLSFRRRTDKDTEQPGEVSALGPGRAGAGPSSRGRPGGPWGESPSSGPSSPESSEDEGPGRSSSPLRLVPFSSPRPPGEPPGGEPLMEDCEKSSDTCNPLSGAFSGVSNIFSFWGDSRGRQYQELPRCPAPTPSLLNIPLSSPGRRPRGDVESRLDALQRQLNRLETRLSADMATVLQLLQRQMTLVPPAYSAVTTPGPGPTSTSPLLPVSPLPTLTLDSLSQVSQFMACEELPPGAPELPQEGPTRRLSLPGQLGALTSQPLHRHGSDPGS
#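 U2OS cells transduced with wild-type KCNH2 virus are loaded with FluxOr dye for 45 min, and thallium flux is measured in kinetic reads before and after stimulation buffer. Rate constants are normalized to DMSO controls.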
# KB-3-1 tox = kills parental KB-3-1 adenocarcinoma cells. AID 1347075. hit rate 1.4% among 400,000. Potency, µM (doses to about 46.1 µM), actives largely listed as cytotoxic. KB-3-1 viability, CellTiter-Glo ATP luminescence, 72 h; also: nearly all actives have a fitted effect of over 60% in size
#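 Multi-concentration cytotoxicity screen in KB-3-1 cells grown in DMEM lacking phenol red with 10% FBS. After 72 h at 37 °C with compound, ATP-dependent luminescence was recorded.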
# KCNH2 3.1 inh = inhibitors of human KCNH2 3.1 potassium channel isoform. hit rate 0.95% among 340,000. AID 720553. activity change, % (tested at about 1.8 µM). U2OS KCNH2 3.1, thallium flux FluxOr; hits give low values;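 active = maximum activity change below -70%; inconclusive = maximum activity change from -70% to -50%; inactive = maximum activity change above -50%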;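 also: thallium influx rate constant from kinetic fluorescence after stimulation buffer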
#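 Kinetic fluorescence (2 min after stimulation buffer) measures Tl+ influx through KCNH2 3.1 expressed by viral transduction in U2OS cells; the rate constant is normalized against DMSO controls serving as positive and negative references.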
# Numbers stand for hits; n = inactive; u = inconclusive; x = no result shown; [ ] = dose if it differs, or a comment. Most compounds without a hit are left out; they make up all but 7.6% or so of the library. Unless noted, calls follow the shape of the dose curve; as a rule, active = well fitted curve in the direction sought with a large enough effect; inconclusive = small, poorly fitted or top-dose-only effect, or another doubt; inactive = no such curve, though single readings can be large; an effect the other way counts as inactive or inconclusive.
SMILES,MCF10A rerep,SW480 rerep,KB-V1 cytotox,hERG WT inh,KB-3-1 tox,KCNH2 3.1 inh
C[n+]1c(/C=C/c2ccc(N)cc2)sc2ccccc21,x,x,n,x,n,x
COc1ccc(S(=O)(=O)NCC(c2ccc3c(c2)OCO3)N2CCN(C)CC2)cc1OC (stereo not given),n,n,n,n,n,n
C/C(=N\N=C(/N)SC1CC(=O)N(c2ccccc2)C1=O)c1cccs1 (stereo not given),2.31µM,3.66µM,n,n,n,n
Cc1cc(C)n2c(Br)c(CSc3nc4ccccc4s3)nc2n1,n,n,u,n,n,-77.9
O=C(N/N=C/C=C\c1ccccc1[N+](=O)[O-])c1ccco1,u,25.9µM,n,n,n,n
CCCNC(=O)c1cc(C2CCCCN2C(=O)c2cc(C(C)(C)C)nn2C)on1 (stereo not given),x,x,16.4µM,x,u,x
O=S(=O)(NCc1ccccc1)c1ccc(S(=O)(=O)N(Cc2ccccn2)C2CCCC2)cc1,u,n,n,n,n,n
C=CCOc1ccccc1CNc1ccccc1C,u,8.2µM,n,n,n,n
CCCOc1ccc(C(=O)NCC(c2cccs2)N(C)C)cc1OC (stereo not given),n,n,n,n,n,n
Cc1cccnc1NC(=O)CSc1ncnc2sc(C)c(C)c12,n,n,15µM,n,n,n
Clc1ccccc1Nc1nc(-c2ccncc2)nc2ccccc12,u,u,n,n,n,n
CC(=O)NC(Cc1cccc(F)c1)C(=O)NC1CCN(c2ncccc2[N+](=O)[O-])CC1 (stereo not given),n,n,n,n,n,n
Cc1ccc(-c2nc3ccccc3o2)cc1NC(=O)Cc1ccc(Cl)cc1,x,x,n,x,n,x
CCOC(=O)c1c(SCCN2CCCC2)n(-c2ccccc2)c(=S)n(-c2ccccc2)c1=O,4.6µM,6.5µM,n,n,n,n
COc1ccccc1COCC(O)CN1CCN(S(=O)(=O)c2cccc(F)c2)CC1 (stereo not given),n,n,n,n,n,n
NS(=O)(=O)c1ccc(NCc2ccccc2OCc2ccc(F)cc2)cc1,n,n,u,n,n,n
Cc1cc(C)c2nc3sc(C(=O)N4CCOCC4)c(N)c3cc2c1,u,u,u,n,0.259µM,n
COc1ccc(-c2c3c(=O)n(C)c(=O)n(C)c3cn2Cc2ccccn2)cc1,18µM,u,n,n,n,n
Cc1ccc(NC(=O)c2ccc3c(c2)S(=O)(=O)c2ccccc2C3=O)cc1S(=O)(=O)N1CCOCC1,n,n,n,-136,n,-190
COc1ccc(CCN(Cc2cccs2)S(=O)(=O)c2ccc(-n3cnnn3)c(OC)c2)cc1OC,n,n,2.6µM,n,n,u
Cc1ccc2oc(C(=O)Nc3ccc(S(=O)(=O)N(C)c4ccccc4)cc3)cc(=O)c2c1,x,x,n,x,u,x
NC(=O)C1=C(c2ccccc2)c2ccccc2C1=O,u,u,u,n,u,n
O=C(Nc1cccnc1)c1cc2c(ccc3ccccc32)o1,n,n,13µM,n,u,n
CCOc1ccccc1OCCCC(=O)N1CCN(S(=O)(=O)c2cccc(F)c2)CC1,n,n,6.5µM,n,n,n
CCOC(=O)Nc1nc2ccc(Cn3cccc3)cc2[nH]1,3.26µM,1.3µM,1.16µM,n,0.581µM,x
SMILES,MCF10A rerep,SW480 rerep,KB-V1 cytotox,hERG WT inh,KB-3-1 tox,KCNH2 3.1 inh
CC(Nc1nc(-c2ccc(F)cc2)cs1)c1nc2cc(Cl)c(N3CCCCC3)cc2n1CCCO (stereo not given),20.6µM,u,u,n,u,n
COc1ccc(/C=C2\SC(N3CCc4ccccc4C3)=NC2=O)cc1,u,n,u,n,n,n
Cc1ccc(S(=O)(=O)NC[C@H]2O[C@@H](n3cnc4c(N)ncnc43)[C@H](O)[C@@H]2O)cc1,x,x,n,x,n,x
CCOc1ccccc1N(C(=O)c1snc(C(N)=O)c1N)C(C(=O)NC1CCCC1)c1cccs1 (stereo not given),u,u,u,n,n,n
Cc1nnc(NC(=O)Cn2nc(C)c3ccccc3c2=O)s1,n,n,n,n,n,n
O=C(OCc1cccc(Cl)c1)c1cc(S(=O)(=O)N2CCCCC2)ccc1N1CCOCC1,u,n,u,n,u,n
O=C(CCCc1nc2ccccc2s1)NCc1ccccc1,n,n,23µM,n,n,n
CCn1nnnc1-c1ccc(OC)c(S(=O)(=O)Nc2ccccc2OC)c1,x,x,n,-78,n,n
Cc1ccc(C(=O)N[C@H](C(=O)OCc2cc(=O)oc3cc(C)ccc23)C(C)C)cc1,n,n,n,n,n,n
Cc1ccc(NCc2nnc(SCC(=O)N3c4ccccc4Sc4ccccc43)o2)c(C)c1,n,n,6.5µM,n,n,n
Cc1ccc(Oc2ccc(C(=O)NCc3ccncc3)cc2)cc1,n,n,21µM,n,n,n
O=S(=O)(Nc1ccc(C(O)(C(F)(F)F)C(F)(F)F)cc1)c1cccc2cccnc12,x,x,n,x,n,x
O=C(Nc1ccc(F)cc1)c1ccc(-n2cncn2)c([N+](=O)[O-])c1,n,n,12µM,n,u,n
COc1ccc(OCc2nc(N)nc(Nc3ccccc3OC)n2)cc1,n,n,n,n,n,n
O=C(Nc1ccc(Oc2ccc(S(=O)(=O)N3CCOCC3)cn2)cc1)c1ccco1,n,n,18.4µM,n,n,n
Cc1cc(Nc2ccc(F)cc2)n2c(nc3ccccc32)c1C#N,x,x,n,x,n,x
CCn1c(SCc2nc3ccccc3[nH]2)nnc1-c1ccc(OC)cc1,n,n,10µM,n,n,n
C[C@H]1CN([C@@H](C)CO)C(=O)CCCn2cc(nn2)CO[C@@H]1CN(C)C(=O)c1ccncc1,x,x,u,n,u,n
COc1cc(C(=O)NCCNC(=O)c2ccco2)cc(OC)c1OC,n,n,u,n,n,n
COc1ccc(-c2cc3nc(C4CCN(C(=O)OC(C)(C)C)CC4)c(C(=O)Nc4cc(C)cc(C)c4)cn3n2)cc1,x,x,n,x,n,x
Clc1ccc(CN2CCN(c3ncnc4scc(-c5cccs5)c34)CC2)cc1,u,n,13µM,n,u,-83
COc1ccc(C(=O)Nn2c(SCC(=O)N3CCC(C)CC3)nc3ccccc3c2=O)cc1,n,n,5.2µM,n,n,n
Cc1ccc(C(=O)Nc2ccc(S(=O)(=O)N3CCc4ccccc4C3)cc2)o1,n,n,15µM,n,n,n
CN(C)c1ccc(NC(=O)CN2C(=O)c3ccccc3Sc3ccc(C(=O)N4CCCC4)cc32)cc1,x,x,n,x,n,x
Cc1sc(NC(=O)c2sc3nc4c(C)cccc4cc3c2N)c(C#N)c1C,u,u,u,n,u,n
SMILES,MCF10A rerep,SW480 rerep,KB-V1 cytotox,hERG WT inh,KB-3-1 tox,KCNH2 3.1 inh
O=C1C(O)CCN1C1CCCCC1 (stereo not given),n,n,n,n,n,n
CCn1cc(CNC(=O)c2cc(COc3ccc(F)cc3Cl)on2)cn1,u,18.4µM,u,n,u,n
CCOc1ccc(-c2cn3c(n2)sc2cc(C(=O)NCCc4ccc(OC)cc4OC)ccc23)cc1,x,x,n,x,n,x
CO/N=C/c1cccn1-c1nccc(OC)c1C#N,n,n,u,-195.8,n,-190.2
COc1ccc(NC(=O)CC23CC4CC(CC(Br)(C4)C2)C3)c(OC)c1,n,n,n,n,n,n
CCOC(=O)c1ccc(NC(=O)CSc2nc(-c3ccc(OC)cc3)cc(C(F)(F)F)c2C#N)cc1,x,x,n,x,n,x

# Bioassay records from PubChem.
